This is a sample that favours compounds with a hit; in the whole collection about 1.1% have one here.
GPT2 inh: inhibitors of human GPT2 alanine aminotransferase; Q8TD30; Potency, µM (series often up to 57.7 µM), without a hit: top-dose activity change, negative = inhibition, most hits filed as inhibitors; 0.25% of 100,000 active; Recombinant GPT2, coupled pyruvate oxidase/HRP Amplex Red fluorescence; note: potency is the fitted concentration of half-maximal effect; nearly all actives have a fitted effect of over 60% in size
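GPT2 10ng/uL, a-KG 250uM, L-Ala 2mM, HEPES pH7.5 + 0.0001% Tween; 30 min RT. Then Amplex mix (PO/HRP/ThPP), 30 min RT dark, fluorescence. AOA 50uM used as positive control.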
IP6K1 inhibitor: IP6K1 kinase inhibition; IP6K1 kinase, ADP-Glo luminescence, 2 h; active compounds read low; activity change, % (series mostly up to about 58 µM); 0.81% of 140,000 active; AID 1645851; in the data active = activity change below about -25%
Target sequence (Q92551 whole entry, looked up): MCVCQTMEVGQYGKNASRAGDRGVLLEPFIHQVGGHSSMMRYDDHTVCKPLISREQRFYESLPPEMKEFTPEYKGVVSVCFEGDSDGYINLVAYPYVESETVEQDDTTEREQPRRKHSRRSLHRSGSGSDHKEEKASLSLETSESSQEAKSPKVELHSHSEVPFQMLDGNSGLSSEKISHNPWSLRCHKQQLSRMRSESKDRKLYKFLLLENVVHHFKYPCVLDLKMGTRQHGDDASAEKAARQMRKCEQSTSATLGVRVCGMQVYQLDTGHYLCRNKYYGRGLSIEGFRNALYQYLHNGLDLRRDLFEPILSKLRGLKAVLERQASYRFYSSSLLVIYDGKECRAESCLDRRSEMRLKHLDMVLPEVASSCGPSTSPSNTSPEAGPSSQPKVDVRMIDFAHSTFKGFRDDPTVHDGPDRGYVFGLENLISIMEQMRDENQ
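ADP-Glo luminescence measures ADP made by human IP6K1 during a 2 h RT reaction with ATP/IP6 (mix at 1.3 mM/130 uM); top library doses 57.5 and 19.1 uM final.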
HEK293 viab: cell viability loss counter-screen | 0.12% of 150,000 active | AID 1671193 | Potency, µM (top dose mostly 57.1 µM), without a hit: at the highest dose activity change, negative = cytotoxicity, usual class: cytotoxic | HEK-293-SNCA-luc viability, GF-AFC fluorescence, 24 h;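 note: potency is the fitted concentration of half-maximal effect; 0% = DMSO-treated cells and -100% = medium-only wells without cells; nearly all actives have a fitted effect of over 30% in size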
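HEK-293-SNCA-luc cells (1500/well) plated 24 h, then exposed 24 h to a dilution series; GF-AFC added 30 min at 37C, fluorescence 405/540 nm; normalised to medium-only and DMSO wells, Hill fit.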
SNCA expr inhib: reduces expression of the alpha-synuclein gene | HEK-293 SNCA-luciferase knock-in, luminescence, 24 h | Potency, µM (titrated, usually from 57.2 µM), inactives show at the highest dose activity change, negative = inhibition, hits mostly inhibitors | 0.17% of 140,000 active | AID 1671194;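 note: potency is the fitted concentration of half-maximal effect; plate controls were DMSO cells for no effect and cell-free wells for full effect; nearly all actives have a fitted effect of over 45% in size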
* = called active by the depositor; i = inactive; ? = inconclusive; nt = not tested or not shown; ! = a repeat was not active; [ ] = dose if it differs, or a comment. Unless noted, calls come from the whole dose curve; as a rule, active = well fitted curve in the direction sought with a large enough effect; inconclusive = small, poorly fitted or top-dose-only effect, or another doubt; inactive = no such curve, though single readings can be large; an effect the other way counts as inactive or inconclusive. Unless noted, % is set by controls: 0 for no effect and ±100 for the full control effect.

SMILES | GPT2 inh | IP6K1 inhibitor | HEK293 viab | SNCA expr inhib
COc1cc(Br)c(Nc2nc(-c3c(C)nc4ncccn34)cs2)c(Br)c1 | -12% | -13 | 6µM* | nt
CC1(CNc2ccccc2)COc2ccc(C(=O)NCc3cccnc3)cc2N1 (stereo not given) | 5%[88.5 µM] | -12 | -2%[87.6 µM] | 3%[87.6 µM]
COc1ccc(C(=O)NC2CCN(Cc3cccc(-c4ccccc4OC)c3)CC2)cc1 | nt | 20 | nt | nt
Cc1ccc(-c2cccc(CN3CCCC3C(=O)N3CCCC(C)C3)c2)cc1Cl (stereo not given) | nt | -6 | nt | nt
C(#Cc1nc2ncccc2nc1OCCN1CCCC1)c1ccccc1 | i | -9 | 15µM* | nt
O=C(NCc1ccccc1)c1ccc2nnc(Cc3ccco3)n2c1 | i | -14 | 6% | -1%
Clc1ccc(-c2cnc3n2C[C@H](CNCc2ccc4c(c2)OCO4)OC3)cc1 | -6%[88.5 µM] | 8 | -9%[87.6 µM] | -16%[87.6 µM]
COc1ccc(Cn2c(=O)c(C(=O)N3CCN(C(=O)Nc4ccc(Cl)cc4)CC3)nc3cccnc32)cc1 | i | 0 | -10%[12.5 µM] | 1%
C[C@@H]1CN(c2nc(-c3ccccc3)no2)CC[C@@]1(O)C1CCC1 | 1% | -11 | -11% | 14µM*
COc1ccccc1-c1cccc(CN2CCCC(C(=O)NCc3ccc4c(c3)OCO4)C2)c1 (stereo not given) | 4% | -10 | -10% | ?
Cc1ccc(Nc2ccnc(N3CCC(NC(=O)c4ccccc4F)CC3)n2)cc1 | i | 1 | -3% | 4%
COc1ccc(F)c(F)c1C(=O)c1cnc(NC2CCN(S(C)(=O)=O)CC2)nc1N | 2% | -4 | ? | 14µM*
CC(=O)OCC1=C(C(=O)O)N2C(=O)[C@@H](NC(=O)CSc3ccncc3)[C@H]2SC1 | -12% | -42* | -21%[23.9 µM] | -22%[25.6 µM]
Cc1nc(CN2C[C@H](C(=O)Nc3ccccc3)C[C@@H]2c2ccc(F)cc2)cs1 | -20%[88.5 µM] | -4 | -13%[87.6 µM] | -14%[87.6 µM]
COc1ccccc1Nc1ccnc(N2CCC(N[S+](=O)([O-])c3ccc(C)cc3)CC2)n1 | i | -1 | 2%[12.5 µM] | 8%
Cn1ncc2c(C(=O)Nc3cccc(Cl)c3)cc(-c3cccc(F)c3)nc21 | nt | -16 | nt | nt
CCOC(=O)c1ccc(N2C(=O)c3n[nH]c(-c4cccs4)c3C2c2cccc(OC)c2)cc1 (stereo not given) | nt | -2 | -21% | 18µM*
COc1ccc(N2CC3CCC(C2)N3Cc2cccc(-c3cccnc3)c2)cc1 | 6.3µM* | 11 | -2% | ?
COc1ccc(OCC2CN(CCc3ccccc3)S(=O)(=O)c3cnccc3O2)cc1 (stereo not given) | nt | -10 | nt | nt
CN1CCN(c2ccnc(-c3cccc(NS(C)(=O)=O)c3)n2)CC1 | nt | nt | 6% | -5%
Cc1nn2c(c1-c1ccccc1OCc1ccccc1)N(CC1CC1)CCC2 | -12%[88.5 µM] | 15 | 10µM* | ?
COc1ccc(F)cc1-c1ccc(CN2CCCCC2C(=O)NCc2cccnc2)cc1 (stereo not given) | nt | 5 | nt | nt
C=CCN(CC=C)Cc1nnc2cc(-c3nc(-c4ccccc4)no3)ccn12 | i | 5 | -6% | 65%
Nc1nc(F)nc2c1ncn2[C@@H]1O[C@H](CO)[C@@H](O)[C@@H]1O | -3% | 10 | ? | 8.6µM*!
CCOC(=O)[C@@H]1CN(C(=O)c2cc(C)oc2C)[C@H]2c3ccc(OC)cc3O[C@@H]12 | nt | 7 | nt | nt
SMILES | GPT2 inh | IP6K1 inhibitor | HEK293 viab | SNCA expr inhib
COc1ccc(-n2c(=O)c(C(=O)NCc3ccc(C(F)(F)F)cc3)nc3cccnc32)cc1 | -6% | 10 | -10% | 2%
Cc1nc2cc(-c3cccc(F)c3)nn2c(C)c1CCC(=O)NCCc1ccccc1 | nt | -8 | -1% | 13%
COc1ccc2nc3n(c2c1)[C@@H](CNS(=O)(=O)c1ccc(F)cc1)COC3 | i | -2 | -1%[87.6 µM] | -1%[87.6 µM]
Oc1ccc(C(O)CNCCCCCCNCC(O)c2ccc(O)c(O)c2)cc1O (stereo not given) | -20% | 27 | -2%[23.9 µM] | -21%[25.6 µM]
COc1cccc2c1C(=O)c1c(O)c3c(c(O)c1C2=O)C[C@@](O)(C(=O)CO)C[C@@H]3O[C@H]1C[C@H](N)[C@H](OC2CCCCO2)[C@H](C)O1 (stereo not given in full) | 3.1µM* | nt | -20% | ?
CC(C)C[C@@H](C=O)NC(=O)[C@H](CC(C)C)NC(=O)[C@H](CC(C)C)NC(=O)OCc1ccccc1 | 3% | nt | ? | 0.61µM*
COC(=O)/C=C/C(=O)N(O)CCCCNCc1ccc(COC(=O)Nc2cccc3ccccc23)cc1 | i | -3 | 24µM* | nt
Cn1c(=O)c2c(-c3ccccc3)n(CCCO)cc2n(C)c1=O | nt | 2 | -14% | 48%
CCOC(=O)c1c(C)[nH]c(C)c1S(=O)(=O)N(C)CC(=O)Nc1cc(Cl)ccc1OC | nt | -28* | -11% | -10%
COCCN1CCN(Cc2ccc(-c3n[nH]c4c3C(=O)c3c(NC(=O)NN5CCOCC5)cccc3-4)cc2)CC1 | -10% | 1 | 0.15µM* | nt
Oc1cc(O)cc(C=Cc2ccc(O)c(O)c2)c1 | 4.3µM* | nt | -14% | -1%
O=C(Nc1cccc(F)c1)C1CCCN(Cc2cccc(-c3ccc(F)cc3F)c2)C1 (stereo not given) | -2% | -6 | -11% | 11%
Cc1cc(C)cc(-c2ccc(CN3CCCC3C(=O)NCCc3ccc(F)cc3)cc2)c1 (stereo not given) | i | -6 | 8% | -13%
COC(=O)[C@]12CCC(C)(C)C[C@@H]1[C@@H]1C(=O)C=C3[C@@]4(C)C=C(C#N)C(=O)C(C)(C)[C@@H]4CC[C@@]3(C)[C@]1(C)CC2 | i | nt | 14µM* | 8.6µM*
COc1ccc(C(=O)N2CCC3(C2)C(=O)N(Cc2ccccc2)c2ccccc23)cc1 (stereo not given) | i | -7 | 11µM* | ?
O=C(Cn1cc(SCc2cccc(F)c2)c2ccccc21)N1CCOCC1 | nt | -1 | -23% | 100%
COc1cccc(-c2cc(C(=O)NCc3cccc(F)c3)c3cnn(C)c3n2)c1 | nt | 1 | nt | nt
COc1cncc(N2C[C@@H]3[C@H](C2)N(CCOc2ccccc2)C(=O)C(C)(C)[S+]3(=O)[O-])c1 | 10µM* | 4 | -3% | 3%
CCOC(=O)Nc1ccc(NCc2ccc(F)cc2)nc1N | 10µM*! | -2 | 12% | 4%
O=C1N(CC2CC2)CCCC12CCN(S(=O)(=O)N1CCOCC1)C2 (stereo not given) | i | -3 | -1% | 8%
O=C(NCC(=O)N1CCN(c2ncccn2)CC1)c1ccc(-c2cnc3ccccc3c2)cc1 | i | -8 | ? | ?
COc1ccc(CC(=O)N[C@H]2C[C@@H](c3nc(-c4ccc(OC(F)(F)F)cc4)no3)N(C)C2)cc1 | ? | 0 | -9% | 2%
O=C(Nc1ccc(Br)cc1F)N1CCC(CN2CCCC2)CC1 | nt | 36 | 5% | 19%
O=C(Nc1ccc(S(=O)(=O)N(Cc2ccccc2)c2ccccc2)cc1)c1ccc(F)cc1 | nt | -28* | 3% | 20%
CC(C)c1ccc(CC(=O)N2CCCc3ncc(C(=O)Nc4cccnc4)cc32)cc1 | i | -22 | ? | 1µM*
CC1(C)CCC2=C(O1)c1ccccc1C(=O)C2=O | 3.4µM*! | nt | ? | ?
COc1ccccc1-c1cccc(CN2CCC(NC(=O)c3cccnc3)CC2)c1 | nt | 0 | nt | nt

Screens deposited in PubChem BioAssay by National Center for Advancing Translational Sciences (NCATS).
